SF-1 inh: SF-1 (human) inhibition. Q13285. CHO-K1 Gal4-SF-1 LBD luciferase reporter. inhibition, % at 10 µM. actives 0.55% (n = 65,000);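 active = inhibition above the mean inhibition of all tested compounds plus 3 SD, cut at about 48% in these data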;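 note: 0% = SF-1 transfected cells with DMSO and 100% = mock-transfected cells lacking SF-1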
Starred values were filed as active, the others as inactive. The entries come from a sample that favours hits as a whole.

What do the screens show for `CCn1nc(-c2cccs2)nc2c(=O)n(C)c(=O)nc1-2`?
SF-1 inh: 96*

How did O=c1[nH]c(=O)n(CCc2ccc(F)cc2)c(O)c1C=NCCCN1CCOCC1 do in these assays?
SF-1 inh: 9

How did CC(=NCC1CCCO1)c1c(O)n(-c2ccc(Cl)cc2)c(=O)[nH]c1=O (centres undefined) do in these assays?
SF-1 inh: 11

How did Cc1cnn(C2CCN(C)CC2)c1N do in these assays?
SF-1 inh: -12

Results for COc1cc2nc(CN3CC=C(c4ccccc4)CC3)[nH]c(=O)c2cc1OC ?
SF-1 inh: 88*

How did CC12CCCCC1=[N+]([O-])CN2O (centres undefined) do in these assays?
SF-1 inh: -8

Results for COC(=O)CC1NC2CCCCC2NC1=O (centres undefined) ?
SF-1 inh: -14

What do the screens show for `Cc1cccc(NC(=O)CSc2nnc([C@@H](N)Cc3c[nH]c4ccccc34)o2)c1C`?
SF-1 inh: -13

Results for Cc1ccc(-n2c(O)c(C=NC3CCCC3)c(=O)[nH]c2=O)c(C)c1 ?
SF-1 inh: -4

What do the screens show for `Cc1cccc(-n2c(CN3C(=O)c4ccccc4C3=O)nc3ccccc3c2=O)n1`?
SF-1 inh: -1
